{"source": "PubChem BioAssay (Tox21)", "note": "Results filed as inconclusive are left out. Active and inactive are the calls of the source. Calls follow the shape of the dose curve; as a rule, active = well fitted curve in the direction sought with a large enough effect in the signal ratio in the repeat runs (not every such curve was filed as active); inconclusive = weak or mixed curves, or a change in a side signal; inactive = no such curve, though single readings can be large or run the other way; the % refers to the signal ratio. % is scaled to controls: 0 for no effect and ±100 for the full control effect."}
{"assay": "qHTS assay to identify small molecule agonists of the NFkB signaling pathway (AID 1159509)", "conditions": "NFkB-bla ME-180 cells, beta-lactamase FRET ratio, 5 h; series mostly up to 61 µM", "excerpt": "National Center for Advancing Translational Sciences [NCATS]\nNIH Chemical Genomics Center [NCGC]\nU.S. Environmental Protection Agency [EPA]\nNational Institutes of Environmental Health Sciences [NIEHS]\nNational Toxicology Program [NTP]\nU.S. Food and Drug Administration [FDA]\nTranscription factors and their stimulated target gene expression play pivotal roles across many cellular processes including responses to environmental stimuli. Proper regulation of associated pathways is critical to maintain cell health and function. Constitutive activation of transcription factor pathways has been implicated in tumors as it may block cellular functions such as apoptosis and lead to invasion and metastasis. One important transcription factor that stimulates gene expression in response to cytokines, UV radiation, and other stimuli is nuclear factor-kappa B (NFkB). To measure activation of the NFkB pathway, the CellSensor NFkB-bla ME-180 cell line (Life Technologies, Carlsbad, CA) that stably expresses beta-lactamase reporter gene under the regulation of a NF-kB response element was used. This assay allows measurement of the NFkB pathway activity induced by compounds in a ME-180 cell line. This system quantitates NF-kB activity using a FRET-based assay system where beta-lactamase expression disrupts FRET, allowing for fluorescent measurement of activity. This cell line has been used to screen the Tox21 10K compound library and to identify compounds that induce the NFkB pathway activity.\nTox21 Assay Protocol Summary:\nNFkB-bla ME-180 cells were dispensed at 2,000 cells/6 uL of assay medium per well into black wall/clear-bottom 1536-well plates using a Multidrop Combi (ThermoFisher Scientific, Waltham, MA) dispenser. After the assay plates were incubated at 37 C and 5% CO2 for an overnight, 23 nL of compounds dissolved in DMSO, positive controls or DMSO only was transferred to the assay plate by a Pintool station (Kalypsys, San Diego, CA). The assay plates were incubated at 37 C and 5% CO2 for 5 hr. One uL of LiveBLAzer B/G FRET substrate (Life Technologies) was added using a Flying Reagent Dispenser (Aurora Discovery, San Diego, CA) and the plates were incubated at room temperature for 1.5 hr. Fluorescence intensity (405 nm excitation, 460 nm and 530 nm emissions) was measured using an Envision plate reader (PerkinElmer, Shelton, CT)."}
{"smiles": "Clc1cc2c(cc1Cl)Oc1cc(Cl)c(Cl)cc1O2", "activation": "-0.0516% [at 0.281 µM] (inactive)"}
{"smiles": "Oc1ccc(Cc2ccc(O)cc2)cc1", "outcome": "inactive"}
{"smiles": "CC[C@H](N)c1ccccc1", "outcome": "inactive"}
{"smiles": "CC(=O)OCC1=C(C(=O)O)N2C(=O)[C@@H](N)[C@H]2SC1", "outcome": "inactive"}
{"smiles": "CCN(CC)CCOC(=O)C(O)(c1ccccc1)c1ccccc1", "outcome": "inactive"}
{"smiles": "O=C(O)c1c(Cl)ccc2cc(Cl)cnc12", "outcome": "inactive"}
{"smiles": "CCCN1CCC[C@@H]2Cc3[nH]ncc3C[C@H]21", "outcome": "inactive"}
{"smiles": "CC(Cc1ccccc1)NCCn1cnc2c1c(=O)n(C)c(=O)n2C", "note": "(stereo not given)", "outcome": "inactive"}
{"smiles": "CCCCCCC(=O)CCCCCC/C=C/C[C@@H](O)[C@H](O)[C@@](N)(CO)C(=O)O", "outcome": "inactive"}
{"smiles": "CC(C)N(Cc1ccccc1)C(=O)C(C)(C)C", "outcome": "inactive"}
{"smiles": "COC(=O)[C@@H](N)CCCN/C(N)=N/[N+](=O)[O-]", "outcome": "inactive"}
{"smiles": "CCOC(=O)C(Cl)Cc1cc(-n2nc(C)n(C(F)F)c2=O)c(F)cc1Cl", "note": "(stereo not given)", "outcome": "inactive"}
{"smiles": "Brc1c(Br)c(Br)c(Br)c(Br)c1Br", "activation": "0.368% [at 6.95 µM] (inactive)"}
{"smiles": "CCCCCCC1CCOC1=O", "note": "(stereo not given)", "outcome": "inactive"}
{"smiles": "CCOc1cc(OP(=S)(OC)OC)nc(CC)n1", "outcome": "inactive"}
{"smiles": "CCC(C)(C#N)N=NC(C)(C#N)CC", "note": "(stereo not given)", "outcome": "inactive"}
{"smiles": "CCOC(=O)CC(SP(=S)(OC)OC)C(=O)OCC", "note": "(stereo not given)", "outcome": "inactive"}
{"smiles": "CCCOC(=O)Cc1ccc(OCC(=O)N(CC)CC)c(OC)c1", "outcome": "inactive"}
{"smiles": "[P]#[In]", "outcome": "inactive"}
{"smiles": "COc1cc(CC(C)N)cc(OC)c1OC", "note": "(stereo not given)", "outcome": "inactive"}
{"smiles": "CC(O)CCl", "note": "(stereo not given)", "outcome": "inactive"}
{"smiles": "CN(C)CCN(C)C", "outcome": "inactive"}
{"smiles": "O=C(O)C(F)(F)C(F)(F)C(F)(F)C(F)(F)C(F)(F)C(F)(F)F", "outcome": "inactive"}
{"smiles": "C#CC(C)(C)O", "outcome": "inactive"}
{"smiles": "BrCc1ccc(Br)cc1", "outcome": "inactive"}
{"smiles": "CS(=O)(=O)c1ccc(C(=O)C2C(=O)CCCC2=O)c(Cl)c1COCC(F)(F)F", "outcome": "inactive"}
{"smiles": "CCOC(=O)Nc1cccc(OC(=O)Nc2ccccc2)c1", "outcome": "inactive"}
{"smiles": "O=C/C=C/c1ccco1", "outcome": "inactive"}
{"smiles": "O=C1C2CC=CCC2C(=O)N1SC(Cl)(Cl)Cl", "note": "(stereo not given)", "outcome": "inactive"}
{"smiles": "CC(=O)CN(CC(C)=O)N=O", "outcome": "inactive"}
{"smiles": "O=C(Cl)c1ccccc1", "outcome": "inactive"}
{"smiles": "CNC(=O)NC(O)C(Cl)(Cl)Cl", "note": "(stereo not given)", "outcome": "inactive"}
{"smiles": "O=C1CC(=O)NC(=O)N1", "outcome": "inactive"}
{"smiles": "O=c1[nH]c2ccccc2n1C1CCNCC1", "outcome": "inactive"}
{"smiles": "C=CCCC#N", "outcome": "inactive"}
{"smiles": "O=c1[nH]oc2c1CCNC2", "outcome": "inactive"}
{"smiles": "Cc1cccc2sc3nncn3c12", "outcome": "inactive"}
{"smiles": "CCCCOC(C)=O", "outcome": "inactive"}
{"smiles": "CC(C)c1ccc(O)cc1", "outcome": "inactive"}
{"smiles": "NNC(N)=O", "outcome": "inactive"}
